According to the supplement of paper PMC6555819:

How the values were obtained:
Assay in all cases: PBM binding z-score (relative to random genomic background probes); higher = stronger binding; sequences stand for … in GC…GCGATTGACAGCGTAGAATGAAGG
[1] = test system: RARb homodimer (NR concentration 270 nM)
How it was run: (§1)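 Binding z-scores were set against random background probes. The data came from custom Agilent 4×180K protein-binding microarrays carrying double-stranded probes with 34-nt variable regions, incubated 1 h with ligand-free nuclear receptor dimers. Partner-specific antibodies detected binding, and scanned fluorescence was regression-normalized.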

[2] = test system: RARg:RXRa (NR concentration 270 nM, RXRa partner concentration 90 nM)
How it was run: as §1

[3] = test system: RARg homodimer (NR concentration 270 nM)
How it was run: as §1

[4] = test system: RXRa DBDmut IVT, anti-RXR (DBD mutation: RXRa K156A/R161A, NR concentration 90 nM)
How it was run: as §1

[5] = test system: RXRa homodimer (NR concentration 180 nM)
How it was run: as §1

[6] = test system: THRa:RXRa (NR concentration 90 nM, RXRa partner concentration 90 nM)
How it was run: as §1

[7] = test system: THRa homodimer (NR concentration 90 nM)
How it was run: as §1

[8] = test system: VDR homodimer (NR concentration 270 nM)
How it was run: as §1

Sequence	PBM binding z-score [1]	PBM binding z-score [2]	PBM binding z-score [3]	PBM binding z-score [4]	PBM binding z-score [5]	PBM binding z-score [6]	PBM binding z-score [7]	PBM binding z-score [8]
AGTCACAGTTCAGGACGAGGTAACGTAAAGCACG	1.66	2.48	1.95	1.31	1.28	3.34	1.84	0.905
TTACCAAGGTGCGCTGAGGTCGTTGATCCAACTC	1.13	0.294	-0.0595	1.12	0.936	3.59	1.87	3.64
AGAATGAGGTTATACGTAGAACAGGGAAGAAAGT	0.739	1.6	1.14	1.5	2.13	2.04	0.323	1.03
GATACAGGGTCAAGGCCAGAGAACGCGTATTGAT	3.34	5.35	5.23	2.64	6.11	3.3	1.3	1.59
TAGCCTAGGTGAGATCGGGCCAGTATACGCTATA	-0.246	-0.235	0.0324	-1.2	-0.204	1.52	-0.733	-0.357
TTACCACGGTGAGCTGAGGTCGTTGATCCAACTC	0.63	0.212	-0.116	-0.00262	0.759	3.24	1.31	1.64
ATATGTAGGTTATCGGGTCATTGAGTTTGCGCAT	3.16	3.43	2.61	1.94	3.51	3.42	2.76	5.54
